In publication PMC12136788:
Numbering of substitutions follows the chain as printed. Whole data set: some 5,800 sequences, median “enrichment r” near 0.68, cut for the highest 2% near 11. The sample as a whole holds a higher share of the highest values than the screen did.

B1: chr7:158693335:158693439:-|CDS|ENSG00000146918|unk|total|mutant (ssRNA)
RNA: GGGAGUUCUACAGUCCGACGAUCAAGGAAACAGAAAGAAGAAUUAUGGCAAAGGCUGAAGAAUUUAUUGACAGAUGUGUUGUCCGAAAGCCCAGUGGAUGGGUGGCAGGCCGUGGAAGCCCAGGGUGAAGACAAUAUGGAAACCAACAGAGGAUUGAGCAUCA
B2: chr7:158734047:158734148:-|3pUTR|ENSG00000117868|msi1_unk|FALSE|overlapping (ssRNA)
RNA: GGGAGUUCUACAGUCCGACGAUCCUACCCGGAACACACCCUCUCACAGACGUACCAAUGUUAUUUUUAUAAUUUCAUGGAUUUAGUUAUACAUACCUUAAUAGUUUUAUAAAAUUGUUGACAUUUCAGGCAAAUUUGGCCAAUCAACAGAGGAUUGAGCAUCA
B3: chr19:38730201:38730298:+|3pUTR|ENSG00000130402|msi1_unk|FALSE|overlapping (ssRNA)
RNA: GGGAGUUCUACAGUCCGACGAUCCAGAGAAUUACUAUUUACUUUAUUAACUUACGGAUUUAUUAUAUAAAUAUAUAUUCACCUAGCAACAUAUCUCUGCCGUCUCUCCUGCUCUCAUAAUGAAGACAUAGCCGAUUCUCUGCCCAACAGAGGAUUGAGCAUCA
B4: chr12:107752058:107752159:-|CDS|ENSG00000110851|unk|FALSE|unique (ssRNA)
RNA: GGGAGUUCUACAGUCCGACGAUCUAACUCUAUAAAUGUUGAUGGUAAUACAGCAUUAUCUAUCACCAAUAACCCUUCAGCACUAGAUCCCUAUCAGUCCAAUGGAAAUGUUGGAUUAGAACCAGGCAUUGUUUCAAUAGACUCCAACAGAGGAUUGAGCAUCA
B5: ENSG00000136451:be:win_1351|CDS|ENSG00000136451|bound_else_gene|NA|bound_elsewhere_windowed (ssRNA)
RNA: GGGAGUUCUACAGUCCGACGAUCCCAUUAUCCAUGACCUCUCCUUUAACACUCACUACCCCAGUCAACCUCCCCACCCCCGUCACUGCCCCAGUGAAUAUAGCACACCCUGUCACCAUCACAUCUCCAAUGAAUCUACCCACACAACAGAGGAUUGAGCAUCA
B6: chr3:58425360:58425463:+|3pUTR|ENSG00000168297|unk|FALSE|unique (ssRNA)
RNA: GGGAGUUCUACAGUCCGACGAUCAGACAGCUCCUAGAAACAUUCCUCUUACAGUUCAUUUCUCUAAAGCAUUUUCUGAUUCUUAGAUAACUCCAAUUUUUGCUACCUUUAUCUUAGACAUUAACACUAUAGCCCAAAGCAUAGCAACAGAGGAUUGAGCAUCA
B7: chr2:165880514:165880799:-|CDS|ENSG00000123607|control|control|control (ssRNA)
RNA: GGGAGUUCUACAGUCCGACGAUCGAUGGCAUGGAAAUAUAGCAAUCGGACAAAUCCGGCAGUAGGUGAGUUUGGCAAUCACCUAGAUUUUUCACAGAAAAAUUAUGUUGUAUUUAUUAAUUUUCAUUUAAAUGCAUUUGAUUUCAACAGAGGAUUGAGCAUCA
B8: chr14:75059847:75060235:-|three_prime_utr|ENSG00000119640|control|control|control (ssRNA)
RNA: GGGAGUUCUACAGUCCGACGAUCAACCACAUUAAAAAAAUAAAAAGGAUAACUGGAAAAUCCCAAAAUAUUUGGAAACCAUAUAGCACACUUACUUCUAAAAUUGUGGUAGAAUACAUAUAACAUAGAAAUUAUUGUUCUAACCAACAGAGGAUUGAGCAUCA
B9: chr1:93180074:93180188:-|CDS|ENSG00000117500|unk|total|mutant (ssRNA)
RNA: GGGAGUUCUACAGUCCGACGAUCCUGGCCGCUCUGCCUCCGGUGCUGCUGCCUGGGGCGGCCGGCUUCACACCUUCCCUCGACCGCGACUUCACCUUUACCCUUCCCGCCGGCCAGAAGGAGUGCUUCUACCAGCCCAUGCCCCAACAGAGGAUUGAGCAUCA
B10: chr11:11963431:11963477:-|3pUTR|ENSG00000050165|msi1_unk|FALSE|overlapping (ssRNA)
RNA: GGGAGUUCUACAGUCCGACGAUCUUGACACUGUCCCUCUUUGGCAGUUGCAUUAGUAACUUUGAAAGGUAUAUGACUGAGCGUAGCAUACAGGUUAACCUGCAGAAACAGUACUUAGGUAAUUGUAGGGCGAGGAUUAUAAAUCAACAGAGGAUUGAGCAUCA
B11: chr1:965281:965395:+|3pUTR|ENSG00000187961|unk|FALSE|unique (ssRNA)
RNA: GGGAGUUCUACAGUCCGACGAUCCCAUCCGUUCACGUCUCUGCAUCCAUUCCUUCAUGUCUUUAUUUAGUUGUUUAUUUAUUUAGUUAUUUAUCUUAUUUAUUGAGGGGUGAGGAGUGCCACGGCUGCCCGUUUACACCUUUACAACAGAGGAUUGAGCAUCA
B12: chr8:47773456:47773635:-|3pUTR|ENSG00000253729|msi1_unk|FALSE|overlapping (ssRNA)
RNA: GGGAGUUCUACAGUCCGACGAUCGUUUUUUCCUUUCAUUUUAUUCUCUUCUAGUUUUGACAUUUUAUGAUAGAUUUGCUCUCUAGAAGGAAACGUCUUUAUUUAGGAGGGCAAAAAUUUUGGUCAUAGCAUUCACUUUUGCUACAACAGAGGAUUGAGCAUCA
B13: chr1:965281:965395:+|3pUTR|ENSG00000187961|unk|total|mutant (ssRNA)
RNA: B11 RNA with U67C, A68C, U83C, A84C
B14: chr11:130144177:130144243:+|3pUTR|ENSG00000084234|msi1_unk|total|mutant (ssRNA)
RNA: GGGAGUUCUACAGUCCGACGAUCAUGAGGGUGUCCGCUGCUGCUUUCCUUCGGAAUCCAGUGCUUCCACAGAGAUCCGCCUGCCGCUUAUAUUUGACAUUCUUCACUGUCUGUUGUUUACCUACCGCCGCUUUUUACCGUUCACAACAGAGGAUUGAGCAUCA
B15: ENSG00000124766:be:win_2951|3pUTR|ENSG00000124766|bound_else_gene|NA|bound_elsewhere_windowed (ssRNA)
RNA: GGGAGUUCUACAGUCCGACGAUCCUUUAUUCCUUCCUUUUCCUUUUUUUCUUUUUUUUUUCUUUUUUUUUUUUUUUUUUUGGUAGUUGUUGUUACCCACGCCAUUUUACGUCUCCUUCACUGAAGGGCUAGAGUUUUAACUUUCAACAGAGGAUUGAGCAUCA
B16: ENSG00000124766:be:win_3001|3pUTR|ENSG00000124766|bound_else_gene|NA|bound_elsewhere_windowed (ssRNA)
RNA: GGGAGUUCUACAGUCCGACGAUCUUUUUUUGGUAGUUGUUGUUACCCACGCCAUUUUACGUCUCCUUCACUGAAGGGCUAGAGUUUUAACUUUUAAUUUUUUAUAUUUAAAUGUAGACUUUUGACACUUUUAAAAAACAAAAACAACAGAGGAUUGAGCAUCA
B17: chr2:73730642:73730743:-|CDS|ENSG00000144034|unk|FALSE|unique (ssRNA)
RNA: GGGAGUUCUACAGUCCGACGAUCUUCAGACGUAGGAAACAAUGGUUAAUGAUCUUGUGUUUUUUUUUUCAUUUUUUUUCUCUUAGAUUUCAGAGGCUUUGAAAAAAUUUGGUAUCUCAGCAAAUGACACUUCAAUUCUAAUUGCAACAGAGGAUUGAGCAUCA
B18: chr1:17407970:17408071:-|3pUTR|ENSG00000179051|msi1|FALSE|unique (ssRNA)
RNA: GGGAGUUCUACAGUCCGACGAUCGGGUACCGUUCUGCUGACCCAGCUCCCUUUAGUCACGUUUGCUUGGCUCUGGUACCAAAUAGUUGGGAUUACCGAAGAGUCCCCUUCCUUGCGUGUCAGCACGGAUGCUGUGACUGCCACCAACAGAGGAUUGAGCAUCA
B19: chr10:110135209:110135310:+|3pUTR|ENSG00000148700|msi1|FALSE|bound_elsewhere (ssRNA)
RNA: GGGAGUUCUACAGUCCGACGAUCCUCUCUAUUGGAAGAUUUUUUUAAUGUUCUACAUCAUUUAUGUUGUAUUACAAUGUAUGUAGAAAUAGUAACCUGUGAACUAUGCUUUUCCAUAACUUUUUAAAAAUAUAUAUAUCUAAACAACAGAGGAUUGAGCAUCA
B20: chr9:72354534:72354635:-|3pUTR|ENSG00000107372|msi1|FALSE|unique (ssRNA)
RNA: GGGAGUUCUACAGUCCGACGAUCGUCCUAGUUUUUACUUUUAUUCUUAAAGCAUUCAGUUUUGCUUUCAAUUUUAUGUACCUUAGUUCUGAGUUAGACCUGCAGAUGUGUACAGAUAGUUCAUAUUUAUGUAUUGCACAUAAUCAACAGAGGAUUGAGCAUCA
B21: chr10:95311796:95311897:-|3pUTR|ENSG00000095637|unk|FALSE|unique (ssRNA)
RNA: GGGAGUUCUACAGUCCGACGAUCCAGACAUAGAUUUUUCUGUUCAUUUAUUUUUCUUCAUUGCAGUGGAUUGAUUUGAUAAAUAGAUGUGUUGAAUUACUACAUUUGCUGUACAUAUUAUUUAAUAAACUUUAUUCAGAAUUGCAACAGAGGAUUGAGCAUCA
B22: chr10:62095068:62095169:+|3pUTR|ENSG00000150347|msi1|FALSE|unique (ssRNA)
RNA: GGGAGUUCUACAGUCCGACGAUCCCAUUUGCUUCAAUUAAUUAUUUACCUUCCUGUGGAAUAAUAUAUAUAUAUAUAUUUAAUAGAACCAUAGAUAGACUAGUAGAAUUUAGAUUAUAAAUGUGUGAGUGCAGAUUAUCCUGCCAACAGAGGAUUGAGCAUCA

Biological target: T1, UNK ZnF1-6 (called full-length) (human, UniProt Q9C0B0 30-357)
T1 sequence: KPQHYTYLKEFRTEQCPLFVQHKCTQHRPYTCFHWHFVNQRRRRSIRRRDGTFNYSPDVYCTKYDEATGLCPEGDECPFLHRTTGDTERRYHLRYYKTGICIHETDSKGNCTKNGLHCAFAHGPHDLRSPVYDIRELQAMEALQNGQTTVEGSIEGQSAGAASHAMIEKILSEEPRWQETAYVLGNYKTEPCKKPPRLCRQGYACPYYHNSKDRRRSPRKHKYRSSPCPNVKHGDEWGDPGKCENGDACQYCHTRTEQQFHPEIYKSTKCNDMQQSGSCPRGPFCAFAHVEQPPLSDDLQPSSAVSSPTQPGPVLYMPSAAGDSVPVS
Assay: nsRBNS (natural sequence RNA bind-n-seq); RBNS binding buffer (assumed for nsRBNS): 25 mM Tris pH 7.5, 150 mM KCl, 3 mM MgCl2, 0.01% Triton X-100, 500 ug/ml BSA, 20 U/ml SUPERase-In, 4 C; UNK is unkempt and MSI1 is Musashi-1; names of the RNAs are library labels; protein concentration not given here; high values mean tight binding

With B1 as the binder, how does the binding signal read?
Its binding signal is 1 enrichment R.

B2 was tested. Which binding signal did it give?
Its binding signal is 33.1 enrichment R.

Which binding signal does the source give for B3 here?
Its binding signal is 20.4 enrichment R.

Which binding signal does the source give for B4 here?
Its binding signal is 0.391 enrichment R.

Which binding signal does the source give for B5 here?
The binding signal was 1.83 enrichment R.

For B6, which binding signal is on record?
The binding signal was 3.62 enrichment R.

For B7, which binding signal is on record?
Its binding signal is 0.541 enrichment R.

B8 was tested. Which binding signal did it give?
The binding signal was 2.02 enrichment R.

Which binding signal does the source give for B9 here?
Its binding signal is 0.868 enrichment R.

B10 was tested. Which binding signal did it give?
The binding signal was 0.884 enrichment R.

How did the binding signal turn out when B11 was run?
The binding signal was 199 enrichment R.

How did the binding signal turn out when B12 was run?
Its binding signal is 5.42 enrichment R.

Which binding signal does the source give for B13 here?
Its binding signal is 5.63 enrichment R.

For B14, which binding signal is on record?
The binding signal was 0.644 enrichment R.

Which binding signal does the source give for B15 here?
Its binding signal is 35.6 enrichment R.

How did the binding signal turn out when B16 was run?
Its binding signal is 4.11 enrichment R.

With B17 as the binder, how does the binding signal read?
The binding signal was 1.44 enrichment R.

For B18, which binding signal is on record?
The binding signal was 2 enrichment R.

B19 was tested. Which binding signal did it give?
Its binding signal is 7.46 enrichment R.

For B20, which binding signal is on record?
Its binding signal is 37.4 enrichment R.

With B21 as the binder, how does the binding signal read?
The binding signal was 2.42 enrichment R.

With B22 as the binder, how does the binding signal read?
Its binding signal is 15.6 enrichment R.
